In PubChem BioAssay (Tox21):
Calls of active or inactive are those of the source. The call rests on the fitted dose curve; in most records, active means well fitted inhibition curve with a large enough effect in the repeat runs (not every such curve was filed as active); inconclusive means weak or mixed curves; inactive means flat fitted curve, though single readings scatter.

Each compound was assayed against Thyrotropin-releasing hormone receptor (Homo sapiens) (UniProt P34981) (assay: qHTS assay to identify small molecule antagonists of the thyrotropin-releasing hormone receptor (TRHR) signaling pathway (AID 1346877)). Conditions: TRHR-HEK293, TRH-induced calcium fluorescence, antagonist mode; series mostly up to 51.3 µM.
Excerpt: National Center for Advancing Translational Sciences [NCATS]
NIH Chemical Genomics Center [NCGC]
U.S. Environmental Protection Agency [EPA]
National Institutes of Environmental Health Sciences [NIEHS]
National Toxicology Program [NTP]
U.S. Food and Drug Administration [FDA]
Thyrotropin-releasing hormone (TRH) receptor (TRHR) is a G-protein-coupled receptor which binds the tripeptide thyrotropin releasing hormone. TRHR is found in the brain and, when bound by TRH, acts (through phospholipase C) to increase intracellular inositol trisphosphate. It plays a crucial role in the anterior pituitary where it controls the synthesis and secretion of thyroid stimulating hormone and prolactin. The TRHR-Hek293 assay is a cell-based assay, and it has the potential to screen G protein-coupled receptors. A compound/drug can either activate (agonist) or suppress (antagonist) GPCRs that can be monitored by levels of intracellular calcium. In this assay, the Tox21 10K compound library was screened to identify potential TRHR antagonists.
Tox21 Assay Protocol Summary:
The TRHR-Hek293 cells were dispensed at 1500cells/4uL/well in 1536-well black-clear bottom plates using a Multidrop dispenser. After the assay plates were incubated at a 37 C/5% CO2 incubator for 18 hours, 4 uL of Dye-Loading Solution was added to each well. The plates were incubated at 37 C for 2 hours. For agonist mode, 23 nL of compounds dissolved in DMSO, positive controls or DMSO only was transferred to the assay plate by a pin tool. The fluorescence intensity in the plates was measured using FDSS 7000EX kinetic plate reader for 3 min at 1 sec intervals. For antagonist mode, 23 nL of compounds dissolved in DMSO, positive controls or DMSO only was transferred to the assay plate by a pin tool. After 5 min incubation at room temperature, 1 uL of TRH was added on the top of the cell/compound mixtures to achieve a final agonist concentration of 1 nM. The fluorescence intensity in the plates was measured using FDSS 7000EX kinetic plate reader for 3 min at 1 sec intervals. Each test compound was measured at 15 concentrations and in triplicates.

Sequence of Thyrotropin-releasing hormone receptor (Homo sapiens) (P34981 whole entry, looked up): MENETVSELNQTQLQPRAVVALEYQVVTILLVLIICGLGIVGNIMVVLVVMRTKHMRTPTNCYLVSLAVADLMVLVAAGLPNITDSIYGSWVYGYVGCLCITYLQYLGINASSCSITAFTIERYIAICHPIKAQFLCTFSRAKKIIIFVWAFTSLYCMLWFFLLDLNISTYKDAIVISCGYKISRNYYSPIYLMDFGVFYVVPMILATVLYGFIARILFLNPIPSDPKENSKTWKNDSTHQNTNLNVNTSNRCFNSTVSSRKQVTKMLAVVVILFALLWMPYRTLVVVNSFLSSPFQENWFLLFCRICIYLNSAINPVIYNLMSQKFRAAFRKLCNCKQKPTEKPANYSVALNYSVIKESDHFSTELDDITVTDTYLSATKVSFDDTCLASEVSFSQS

Structure (SMILES) | outcome
CCN(CC)CCNC(=O)COc1ccc(Cl)cc1 | inactive
O=c1[nH]c(=O)n([C@H]2C[C@H](O)[C@@H](CO)O2)cc1C(F)(F)F | inactive
CCC1(C)NC(=O)NC1=O (stereo not given) | inactive
CN1CCN(c2c(F)cc3c(=O)c(C(=O)O)cn4c3c2SCC4)CC1 | inactive
CC(=O)N[C@@H](CC(C)C)C(=O)O | inactive
CN(CC1(C)CCCO1)S(=O)(=O)c1ccc(Cl)c(S(N)(=O)=O)c1 (stereo not given) | inactive
NNS(=O)(=O)c1ccc(Oc2ccc(S(=O)(=O)NN)cc2)cc1 | inactive
CCCC1CCC(=O)O1 (stereo not given) | inactive
C=CC(C)(O)CC/C=C(\C)CCC=C(C)C (stereo not given) | inactive
Cc1nc(-c2ccccn2)ncc1C(=O)Nn1cc(C)c2cc(F)ccc21 | inactive
COc1ccc(S(=O)(=O)Nc2nnc(CC(C)C)s2)cc1 | inactive
COc1ccccc1N1CCN(CCCNc2cc(=O)n(C)c(=O)n2C)CC1 | inactive
O=Cc1ccc(O)c(O)c1O | inactive
C=O | inactive
CN1CCN(N)CC1 | inactive
CC(C)NC[C@@H](O)COc1cccc2ccccc12 | inactive
COC(=O)N[C@H](C(=O)N[C@@H](Cc1ccccc1)[C@@H](O)CN(Cc1ccc(-c2ccccn2)cc1)NC(=O)[C@@H](NC(=O)OC)C(C)(C)C)C(C)(C)C | inactive
CC1(O)CSC(C)(O)CS1 (stereo not given) | inactive
C=CCCC=C | inactive
Cc1cc(S(=O)(=O)O)c(N)cc1Cl | inactive

Structure (SMILES) | outcome
Nc1ccc(Oc2ccc(N)c(N)c2)cc1 | inactive
O=C1CCN(c2ccccc2)N1 | inactive
COC(=O)c1ccc(OC)cc1 | inactive
Cc1c(C(=O)NCCO)[n+](=O)c2ccccc2n1[O-] | inactive
O=C1Nc2ccc([N+](=O)[O-])cc2C1=O | inactive
COc1cc(N)c(Cl)cc1C(=O)NC1CCN(Cc2ccccc2)CC1 | inactive
CCC/C=C/CO | inactive
CC1=CC(=O)CC(C)(C)C1=O | inactive
NC/C=C/C(=O)O | inactive
Cc1ccccc1C(=O)Nc1ccc(C(=O)N2CCCC(O)c3cc(Cl)ccc32)c(C)c1 (stereo not given) | inactive
C[C@]12C(=O)OC(=O)[C@H]1[C@H]1C=C[C@@H]2C1 | inactive
N#Cc1ccc(C(c2ccc(C#N)cc2)n2cncn2)cc1 | inactive
NC(=O)NS(=O)(=O)c1ccc(Cl)cc1 | inactive
CCN1CC(CCN2CCOCC2)C(c2ccccc2)(c2ccccc2)C1=O (stereo not given) | inactive
CCOC(=O)NCCC[Si](OCC)(OCC)OCC | inactive
ICCc1ccccc1 | inactive
Cc1cn([C@@H]2O[C@H](CO)[C@@H](O)[C@@H]2F)c(=O)[nH]c1=O | inactive
FC(F)(F)C(F)(F)C(F)(F)C(F)(F)C(F)(F)C(F)(F)C(F)(F)C(F)(F)Br | inactive
Cc1c(-c2ccccc2)oc2c(C(=O)OCCN3CCCCC3)cccc2c1=O | inactive
Cc1ncc(CO)c(CN)c1O | inactive
